Measurements as given in PubChem BioAssay.
The source made the active and inactive calls. Unless noted, no rule for the calls is given here.

Columns and labels:
[1] = system: XIP peptide (Xip251-270) binding; experiment: small-molecule binders of XIP peptide, primary screen, biochemical, small-molecule microarray, fluorescence 635/667 nm, 0.1 µg/mL protein (AID 1182); details: fluorescent protein binding, 635 nm, higher = more signal, called active from +8 up or from −8 down
XIP peptide (Xip251-270) = experiment: small-molecule binders of XIP peptide, primary screen, biochemical, small-molecule microarray, fluorescence 635/667 nm, 0.5 µg/mL protein (AID 1183); details: small-molecule microarray binding, fluorescence 635 nm; higher = more signal
[2] = Plasmodium falciparum growth inhibition, primary screen, strain 3D7, DAPI fluorescence, 100 nL (AID 1184);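 also: parasites grown inside human red blood cells in medium with human serum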; details: P. falciparum 3D7 growth, 3 d, higher = more signal
[3] = biological target: Homeobox protein Hox-A13 (Mus musculus) (UniProt Q62424); experiment: inhibitors of HoxA13-DNA binding, primary screen, biochemical, fluorescence polarization, labeled oligonucleotide (AID 1185); details: 15 min, higher = more signal, called active from +8 up or from −8 down
[4] = inhibitors of hydroxyurea-induced Chk1 phosphorylation, primary screen, imaging, HeLa, phospho-Chk1 antibody, percent positive cells (AID 1186); details: hydroxyurea-induced phospho-Chk1 immunofluorescence imaging, higher = more signal
[5] = inhibitors of hydroxyurea-induced Chk1 phosphorylation, primary screen, imaging, HeLa, phospho-Chk1 nuclear intensity (AID 1187); details: hydroxyurea-induced phospho-Chk1 immunofluorescence imaging, higher = more signal

Sequence of Homeobox protein Hox-A13 (Mus musculus) (Q62424 whole entry, looked up): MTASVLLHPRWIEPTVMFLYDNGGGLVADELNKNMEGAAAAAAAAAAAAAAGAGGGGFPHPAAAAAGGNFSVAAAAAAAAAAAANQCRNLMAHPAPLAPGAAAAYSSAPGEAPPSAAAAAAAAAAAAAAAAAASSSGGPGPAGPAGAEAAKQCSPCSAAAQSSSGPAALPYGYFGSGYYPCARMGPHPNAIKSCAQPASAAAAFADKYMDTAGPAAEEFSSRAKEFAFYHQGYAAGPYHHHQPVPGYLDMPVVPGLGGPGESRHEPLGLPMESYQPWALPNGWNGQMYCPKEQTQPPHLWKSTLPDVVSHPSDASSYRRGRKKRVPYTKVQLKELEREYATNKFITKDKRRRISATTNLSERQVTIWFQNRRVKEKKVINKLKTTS

Row | Structure (SMILES) | composite z-score [1] | composite z-score (XIP peptide (Xip251-270)) | z-score [2] | z-score [3] | z-score [4] | z-score [5]
1 | CN(C)CCCC[C@@H]1NC(=O)[C@@H]2C[C@H](C(=O)NCCCCCNC(=O)CS)[C@H](c3ccc(O)cc3)N2C1=O | 0.207 (inactive) | -0.279 | 0.386 | -0.848 (inactive) | -0.205 (inactive) | -0.456 (inactive)
2 | CC1=C([C@H](O)CCc2ccccc2)[C@H](CO)[C@@H]2C(=O)N(Cc3ccccc3)C(=O)[C@@H]2C1 | -0.241 (inactive) | -0.0644 | -0.793 | -4.92 (inactive) | -0.698 (inactive) | -0.835 (inactive)
3 | O=C1O[C@@H](c2ccccc2)[C@@H](c2ccccc2)N2[C@@H](c3ccc(O)cc3)[C@]3(C(=O)Nc4ccccc43)[C@@H](C(=O)N3CCN(c4ncccn4)CC3)[C@H]12 | 1.55 (inactive) | -0.278 | -1.46 | -2.96 (inactive) | -0.231 (inactive) | -0.242 (inactive)
4 | C=CC[C@]1(C(=O)O)N=C(c2ccc(OCCCO)cc2)O[C@H]1c1ccccc1N=[N+]=[N-] | 0.718 (inactive) | -0.519 | -1.3 | -5.25 (inactive) | -0.0145 (inactive) | 0.144 (inactive)
5 | COc1cc2c(cc1OC)CN(C(=O)[C@H]1[C@@H]3C(=O)O[C@@H](c4ccccc4)[C@@H](c4ccccc4)N3[C@@H](c3ccccc3OCCO)[C@]13C(=O)Nc1ccc(C#CC4(O)CCCCCC4)cc13)CC2 | 1.62 (inactive) | 0.837 | -2.14 | 1.74 (inactive) | -0.0766 (inactive) | 0.196 (inactive)
6 | COc1ccc([Si](C)(C)[C@@H]2[C@@H](CCO)O[C@]3(C(=O)N(Cc4ccc(NC(=O)[C@H](C)O)cc4)c4ccccc43)[C@H]2C)cc1 | 0.894 (inactive) | 0.752 | -2.79 | -4.05 (inactive) | -1.42 (inactive) | -1.27 (inactive)
7 | CCCC=C(CCC)[C@@H](NS(=O)(=O)c1cccc(C(F)(F)F)c1)c1ccc(C(=O)OC)cc1 | 0.0637 (inactive) | 0.377 | 0.551 | -1.64 (inactive) | 0.0948 (inactive) | -0.275 (inactive)
8 | COc1cc(CO)cc(I)c1O[C@H]1C=C(C(=O)NCCO)C[C@@H](NCCc2c[nH]c3ccccc23)[C@@H]1O | -0.26 (inactive) | 0.0826 | -3 | -7.08 (inactive) | -0.925 (inactive) | -0.879 (inactive)
9 | COC(=O)c1c(CC[C@@H](CO)NC(=O)N[C@H](Cn2cc(-c3cncn3C)nn2)C(C)C)oc(C(C)=O)c1C(=O)OC | 1.88 (inactive) | -0.0139 | -2.19 | 3.03 (inactive) | -0.139 (inactive) | 0.233 (inactive)
10 | O=C1C2C=CC(C(O)Cc3ccccc3)N(Nc3ccc([N+](=O)[O-])cc3)C2C(=O)N1c1ccccc1 (stereo not given) | 2.76 (inactive) | -0.224 | -0.463 | -5.69 (inactive) | 0.433 (inactive) | -0.541 (inactive)
